Results taken from PubChem BioAssay (NCATS).
“And” between values parts separate entries of the source, which are not always exact repeats. Identical values can stand only once. Inconclusive results are not listed. The source made the active and inactive calls. Unless noted, calls follow the shape of the full dose curve.

Columns and labels:
[1] = MultiTox-Fluor Cytotoxicity Assay - LYMP1-001 - Live Cells (AID 947; active = well fitted curve in the direction sought with a large enough effect; an effect the other way counts as inactive or inconclusive;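 also: 0% = DMSO only and full inhibition = tetraoctylammonium bromide control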)
[2] = Cell Viability - LYMP2-015 (AID 971; active = well fitted curve in the direction sought with a large enough effect; an effect the other way counts as inactive or inconclusive;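 also: 0% = DMSO only and full effect = 92 µM tetraoctylammonium bromide; nearly all actives have a fitted effect of over 55% in size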)
Summary of the method: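 Human lymphoblastoid cells (2500/well) in complete medium were preincubated 5 hr at 37 C, then compound-treated 24 hr at 37 C. Intracellular ATP was read by CellTiter-Glo luminescence after 30 min at room temperature; AC50 came from Hill-equation concentration-response fits.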

[3] = Cell Viability - LYMP2-024 (AID 988; active = well fitted curve in the direction sought with a large enough effect; an effect the other way counts as inactive or inconclusive;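 also: plate controls were DMSO only for no effect and 92 µM tetraoctylammonium bromide for full effect; nearly all actives have a fitted effect of over 60% in size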)
Summary of the method: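 Human lymphoblastoid cells (2500/well) in complete medium were preincubated 5 hr at 37 C, then exposed to compounds for 24 hr at 37 C. Intracellular ATP was read by CellTiter-Glo luminescence; AC50 from Hill-equation fits of concentration-response data.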

[4] = target: Bile acid receptor (Homo sapiens) (UniProt Q96RI1); assay: qHTS assay for small molecule agonists of farnesoid X receptor signaling (AID 588527); details: HEK293T FXR-UAS-bla, beta-lactamase ratio, 16 h; stronger effect = higher value;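 also: series mostly up to about 77 µM; 0% = vehicle basal and 100% = reference agonist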
Summary of the method: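 Quantitative HTS used FXR-UAS-bla HEK293T cells with 16 h compound incubation at 37 C. EC50 values came from concentration-response curves normalized to chenodeoxycholic acid.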

[5] = target: Glucocorticoid receptor (Homo sapiens) (UniProt P04150); assay: qHTS assay for small molecule agonists of glucocorticoid receptor signaling (AID 588532; active = well fitted curve in the direction sought with a large enough effect in the signal ratio, with a control signal flat; the % refers to the signal ratio;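 also: 100% = dexamethasone at 0.1 µM and 0% = DMSO only wells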); details: HeLa MMTV-bla, beta-lactamase ratio, agonist, 18 h; stronger effect = higher value; percent of dexamethasone control, DMSO zero
Summary of the method: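 Quantitative HTS using CellSensor MMTV-bla HeLa cells in charcoal/dextran-treated serum; compounds tested up to 92 uM. After 18 h at 37 C, CCF4 dye reported reporter induction.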

[6] = target: Glucocorticoid receptor (Homo sapiens) (UniProt P04150); assay: qHTS assay for small molecule antagonists of glucocorticoid receptor signaling (AID 588533; active = well fitted inhibition curve with a large enough effect in the signal ratio, with a control signal flat, not every such curve was filed as active; the % refers to the signal ratio;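 also: cells stimulated with 2 nM dexamethasone as agonist; % is scaled to controls: 0 for no effect and ±100 for the full control effect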)
Summary of the method: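 Antagonist-mode qHTS: compound titrations added to GRE-bla HeLa cells, then dexamethasone 2 nM final; 18 h, 37 C. CCF4 FRET fluorescence normalized to dexamethasone and DMSO; IC50 from Hill fit.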

[7] = target: Peroxisome proliferator-activated receptor delta (Homo sapiens) (UniProt Q03181); assay: qHTS assay for small molecule agonists of peroxisome proliferator-activated receptor delta signaling (AID 588534);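 also: 0% = DMSO basal wells and 100% = positive control agonist at 10 µM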
Summary of the method: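 Cell-based beta-lactamase reporter assay run in agonist mode: cells seeded and incubated 5 hrs at 37 C, compounds added and incubated 18 hrs at 37 C. CCF4 dye fluorescence read after 2 hrs at RT; EC50 and efficacy from Hill fits.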

[8] = qHTS assay for small molecule antagonists of peroxisome proliferator-activated receptor delta signaling (AID 588535; active = well fitted inhibition curve with a large enough effect in the signal ratio, with a control signal flat, not every such curve was filed as active; the % refers to the signal ratio;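 as to max response: cells co-treated with a PPAR-delta agonist as stimulator during compound exposure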); details: HEK293T PPARd-UAS-bla, beta-lactamase FRET ratio, 18 h; 460 nm channel
Summary of the method: (§1)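 Cell-based beta-lactamase assay in antagonist mode: 4000 HEK293T PPAR-delta-UAS-bla cells per well, 5 hr preincubation then 18 hr compound incubation at 37 C. IC50 obtained by Hill equation fitting.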

[9] = target: Peroxisome proliferator-activated receptor delta (Homo sapiens) (UniProt Q03181); assay: as above
Summary of the method: as §1

[10] = target: Peroxisome proliferator-activated receptor gamma (Homo sapiens) (UniProt P37231); assay: qHTS assay for small molecule agonists of peroxisome proliferator-activated receptor gamma signaling (AID 588536; active = well fitted curve in the direction sought with a large enough effect in the signal ratio, with a control signal flat, not every such curve was filed as active; the % refers to the signal ratio;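 also: 0% = DMSO basal wells and 100% = rosiglitazone at 2 µM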)
Summary of the method: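 HEK293 UAS-bla reporter line, 1% charcoal/dextran FBS; titration, 16 h, 37 C; CCF4 loading 2 h RT; fluorescence 460/530 nm. Normalized to rosiglitazone 2 uM = 100%, DMSO = 0%.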

[11] = target: Peroxisome proliferator-activated receptor gamma (Homo sapiens) (UniProt P37231); assay: qHTS assay for small molecule antagonists of peroxisome proliferator-activated receptor gamma signaling (AID 588537; active = well fitted inhibition curve with a large enough effect in the signal ratio, with a control signal flat, not every such curve was filed as active; the % refers to the signal ratio;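 also: reporter cells co-stimulated with 50 nM rosiglitazone agonist during compound treatment; % of control where 0% means no effect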)
Summary of the method: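 Inhibitors of agonist-stimulated UAS-bla reporter activity were sought in HEK293 cells; rosiglitazone (50 nM) defined full signal and DMSO baseline. Curves fitted to Hill model gave IC50 and efficacy.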

[12] = target: Vitamin D3 receptor (Homo sapiens) (UniProt P11473); assay: qHTS assay for small molecule antagonists of vitamin D receptor signaling (AID 588541);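 also: receptor activated by calcitriol during compound treatment; series mostly up to about 77 µM; % is scaled to controls: 0 for no effect and ±100 for the full control effect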
Summary of the method: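 Antagonist-mode beta-lactamase reporter assay: HEK293T VDR-UAS-bla cells were exposed to titrated compound alongside 1-alpha,25-dihydroxyvitamin D3 at 3 nM final for 16 h. Values were normalized to the 50 nM agonist control and DMSO basal, with IC50 and efficacy from Hill equation fits.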

[13] = target: Voltage-gated inwardly rectifying potassium channel KCNH2 (Homo sapiens) (UniProt Q12809); assay: qHTS Assay for Small Molecule Inhibitors of the Human hERG Channel Activity (AID 588834; active = well fitted curve in the direction sought with a large enough effect; an effect the other way counts as inactive or inconclusive;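 also: top concentration of the series differs between compounds; % is scaled to controls: 0 for no effect and ±100 for the full control effect; lower thallium flux fluorescence means stronger hERG block; nearly all actives have a fitted effect of over 50% in size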)
Summary of the method: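 hERG-BacMam U2OS, 2000 cells/well; 0.7X FluxOR loading 1 hr RT dark; cpd ~10 min 37 °C; stim buffer; FDSS fluorescence 2 min @ 1 s; AC50 Hill fit.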

[14] = qHTS assay for small molecule agonists of the antioxidant response element (ARE) signaling pathway (AID 651741; active = well fitted activation curve with a large enough effect in the signal ratio; the % refers to the signal ratio; also: potency is read from the fitted curve at half-maximal effect; as to activation: % of control where 0% means no effect)
Summary of the method: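 Seeding 2,000 ARE-bla HepG2 cells per well preceded a 5 h incubation at 37 C/5% CO2 and a 16 h compound exposure at 37 C. Beta-lactamase reporter activity was then quantified by fluorescence after 2 h with LiveBLAzer B/G FRET substrate.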

[15] = qHTS assay for small molecule activators of the p53 signaling pathway (AID 651743; active = well fitted activation curve with a large enough effect in the signal ratio, not every such curve was filed as active; the % refers to the signal ratio; also: series mostly up to about 92 µM; % of control where 0% means no effect); details: HCT-116 p53RE-bla, beta-lactamase FRET ratio, 16 h; activation: stronger effect = higher value
Summary of the method: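 Screen for p53 pathway agonists uses stably transfected p53RE-bla HCT-116 cells, 4,000 per well, treated 16 h at 37 C with compounds in DMSO.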

[16] = qHTS assay for small molecule activators of the nuclear factor-kappa B (NF-kB) signaling pathway (AID 651749; active = well fitted activation curve with a large enough effect in the signal ratio; the % refers to the signal ratio; also: series mostly up to about 77 µM; % of control where 0% means no effect); details: NF-kB-bla ME-180 cells, beta-lactamase FRET ratio, 16 h; stronger effect = higher value
Summary of the method: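 Stably transfected ME-180 line; NF-kB response element upstream of beta-lactamase. Treatment: compound or DMSO, 16 hr. Detection: fluorescent FRET substrate.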

[17] = target: Estrogen receptor (Homo sapiens) (UniProt P03372); assay: qHTS assay for small molecule antagonists of estrogen receptor alpha signaling (AID 588513; active = well fitted curve in the direction sought with a large enough effect in the signal ratio, with a control signal flat, not every such curve was filed as active; the % refers to the signal ratio; also: % is scaled to controls: 0 for no effect and ±100 for the full control effect)
Summary of the method: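 Fluorescence from CCF4 substrate after 2 h at room temperature gave reporter activity; cells had been exposed to compound and 0.5nM 17-beta-estradiol for 18 h at 37 C. Hill-equation fitting yielded IC50 and maximal response.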

[18] = target: Thyroid hormone receptor beta (Homo sapiens) (UniProt P10828); assay: qHTS assay for small molecule agonists of thyroid hormone receptor beta signaling (AID 588545)
Summary of the method: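 HEK 293 TR-UAS-bla; agonist mode; 18 hrs, 37 C; CCF4, ex 405/em 460 and 530 nm; norm. T3 10 nM = 100%, DMSO = 0%; Hill fit → EC50, efficacy.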

[19] = qHTS assay for small molecule disruptors of the mitochondrial membrane potential - 1 hr assay (AID 651754); also: nearly all actives have a fitted effect of over 35% in size; also: potency is read from the fitted curve at half-maximal effect
Summary of the method: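 HepG2 cells, attached overnight at 37C, were exposed to compound or DMSO vehicle for 1 hr at 37C, 5% CO2, then stained with Mito-MPS dye for 30 min. Red aggregate versus green monomer fluorescence reports membrane potential.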

[20] = target: Thyroid hormone receptor beta (Homo sapiens) (UniProt P10828); assay: qHTS assay for small molecule antagonists of thyroid hormone receptor beta signaling (AID 588547; active = well fitted inhibition curve with a large enough effect in the signal ratio, with a control signal flat, not every such curve was filed as active; the % refers to the signal ratio;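 also: cells stimulated with 0.4 nM T3 agonist during compound exposure; series mostly up to about 77 µM; % is scaled to controls: 0 for no effect and ±100 for the full control effect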); details: TR-UAS-bla HEK293, beta-lactamase ratio, antagonist mode, 18 h
Summary of the method: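 Inhibition of T3-driven (0.4nM final) beta-lactamase reporter activity was measured over 0.59 nM to 92 uM compound after 18 h at 37 C. The cells were GripTite HEK293 TR-UAS-bla in charcoal/dextran-stripped serum, with CCF4 ratio read-out and IC50 from Hill fits.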

Chain of Estrogen receptor (Homo sapiens) (P03372 whole entry, looked up): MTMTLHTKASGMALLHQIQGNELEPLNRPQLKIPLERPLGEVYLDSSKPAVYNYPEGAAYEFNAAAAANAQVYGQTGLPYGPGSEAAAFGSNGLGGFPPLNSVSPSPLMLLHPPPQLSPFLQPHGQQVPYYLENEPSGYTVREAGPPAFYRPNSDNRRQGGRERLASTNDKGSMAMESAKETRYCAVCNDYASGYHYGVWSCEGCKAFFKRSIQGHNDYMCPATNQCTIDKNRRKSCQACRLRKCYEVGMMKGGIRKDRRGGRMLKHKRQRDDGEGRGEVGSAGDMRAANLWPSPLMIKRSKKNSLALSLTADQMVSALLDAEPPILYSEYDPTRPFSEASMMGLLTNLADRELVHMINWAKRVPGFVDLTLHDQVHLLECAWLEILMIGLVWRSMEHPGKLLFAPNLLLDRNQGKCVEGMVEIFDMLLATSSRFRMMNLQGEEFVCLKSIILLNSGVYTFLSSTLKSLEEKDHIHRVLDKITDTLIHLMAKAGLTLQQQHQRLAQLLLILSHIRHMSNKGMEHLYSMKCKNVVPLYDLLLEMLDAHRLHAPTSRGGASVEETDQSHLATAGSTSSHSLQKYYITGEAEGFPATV
Chain of Glucocorticoid receptor (Homo sapiens) (P04150 whole entry, looked up): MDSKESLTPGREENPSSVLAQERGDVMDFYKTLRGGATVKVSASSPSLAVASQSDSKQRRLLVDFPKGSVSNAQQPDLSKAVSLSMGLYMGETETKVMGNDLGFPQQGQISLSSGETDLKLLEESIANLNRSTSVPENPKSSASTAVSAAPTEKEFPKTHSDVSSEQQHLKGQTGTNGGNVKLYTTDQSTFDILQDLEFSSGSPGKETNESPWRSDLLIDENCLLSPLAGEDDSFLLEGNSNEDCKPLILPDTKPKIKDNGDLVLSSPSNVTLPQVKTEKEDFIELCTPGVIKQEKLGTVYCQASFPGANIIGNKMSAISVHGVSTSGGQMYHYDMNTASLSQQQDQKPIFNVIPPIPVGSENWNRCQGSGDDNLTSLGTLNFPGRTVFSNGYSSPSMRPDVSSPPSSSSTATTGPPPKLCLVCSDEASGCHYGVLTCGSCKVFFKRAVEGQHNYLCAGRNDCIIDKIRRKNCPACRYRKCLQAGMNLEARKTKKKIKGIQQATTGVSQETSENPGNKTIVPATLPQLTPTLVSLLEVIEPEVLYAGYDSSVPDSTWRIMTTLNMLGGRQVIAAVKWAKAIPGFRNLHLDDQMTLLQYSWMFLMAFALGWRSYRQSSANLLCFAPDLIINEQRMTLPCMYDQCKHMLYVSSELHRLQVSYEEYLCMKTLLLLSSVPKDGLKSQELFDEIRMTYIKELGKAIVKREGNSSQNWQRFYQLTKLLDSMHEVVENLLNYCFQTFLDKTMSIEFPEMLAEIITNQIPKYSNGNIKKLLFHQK
Chain of Vitamin D3 receptor (Homo sapiens) (P11473 whole entry, looked up): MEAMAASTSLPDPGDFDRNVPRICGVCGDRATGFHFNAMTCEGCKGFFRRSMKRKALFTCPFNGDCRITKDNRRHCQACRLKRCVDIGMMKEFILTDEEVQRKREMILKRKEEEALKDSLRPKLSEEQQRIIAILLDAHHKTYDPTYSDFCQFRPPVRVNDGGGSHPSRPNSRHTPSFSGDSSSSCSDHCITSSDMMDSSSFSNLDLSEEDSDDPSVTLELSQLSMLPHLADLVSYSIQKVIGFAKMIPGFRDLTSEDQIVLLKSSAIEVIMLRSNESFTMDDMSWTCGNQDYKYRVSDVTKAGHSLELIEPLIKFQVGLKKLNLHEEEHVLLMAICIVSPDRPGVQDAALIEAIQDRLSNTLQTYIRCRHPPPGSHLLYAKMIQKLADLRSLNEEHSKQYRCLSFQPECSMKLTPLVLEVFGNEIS
Chain of Peroxisome proliferator-activated receptor gamma (Homo sapiens) (P37231 whole entry, looked up): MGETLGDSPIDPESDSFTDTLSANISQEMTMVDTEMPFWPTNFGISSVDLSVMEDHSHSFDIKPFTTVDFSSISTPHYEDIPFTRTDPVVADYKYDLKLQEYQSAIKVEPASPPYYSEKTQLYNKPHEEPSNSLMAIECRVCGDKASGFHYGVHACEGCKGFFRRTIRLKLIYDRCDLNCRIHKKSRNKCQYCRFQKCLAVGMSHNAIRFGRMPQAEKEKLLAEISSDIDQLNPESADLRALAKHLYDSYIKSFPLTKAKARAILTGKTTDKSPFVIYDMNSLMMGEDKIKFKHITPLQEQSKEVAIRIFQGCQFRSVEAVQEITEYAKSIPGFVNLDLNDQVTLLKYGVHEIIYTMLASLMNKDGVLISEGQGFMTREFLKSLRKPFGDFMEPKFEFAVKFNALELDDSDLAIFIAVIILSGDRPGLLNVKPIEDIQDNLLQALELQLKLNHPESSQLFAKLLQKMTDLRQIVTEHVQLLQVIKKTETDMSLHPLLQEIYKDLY
Chain of Voltage-gated inwardly rectifying potassium channel KCNH2 (Homo sapiens) (Q12809 whole entry, looked up): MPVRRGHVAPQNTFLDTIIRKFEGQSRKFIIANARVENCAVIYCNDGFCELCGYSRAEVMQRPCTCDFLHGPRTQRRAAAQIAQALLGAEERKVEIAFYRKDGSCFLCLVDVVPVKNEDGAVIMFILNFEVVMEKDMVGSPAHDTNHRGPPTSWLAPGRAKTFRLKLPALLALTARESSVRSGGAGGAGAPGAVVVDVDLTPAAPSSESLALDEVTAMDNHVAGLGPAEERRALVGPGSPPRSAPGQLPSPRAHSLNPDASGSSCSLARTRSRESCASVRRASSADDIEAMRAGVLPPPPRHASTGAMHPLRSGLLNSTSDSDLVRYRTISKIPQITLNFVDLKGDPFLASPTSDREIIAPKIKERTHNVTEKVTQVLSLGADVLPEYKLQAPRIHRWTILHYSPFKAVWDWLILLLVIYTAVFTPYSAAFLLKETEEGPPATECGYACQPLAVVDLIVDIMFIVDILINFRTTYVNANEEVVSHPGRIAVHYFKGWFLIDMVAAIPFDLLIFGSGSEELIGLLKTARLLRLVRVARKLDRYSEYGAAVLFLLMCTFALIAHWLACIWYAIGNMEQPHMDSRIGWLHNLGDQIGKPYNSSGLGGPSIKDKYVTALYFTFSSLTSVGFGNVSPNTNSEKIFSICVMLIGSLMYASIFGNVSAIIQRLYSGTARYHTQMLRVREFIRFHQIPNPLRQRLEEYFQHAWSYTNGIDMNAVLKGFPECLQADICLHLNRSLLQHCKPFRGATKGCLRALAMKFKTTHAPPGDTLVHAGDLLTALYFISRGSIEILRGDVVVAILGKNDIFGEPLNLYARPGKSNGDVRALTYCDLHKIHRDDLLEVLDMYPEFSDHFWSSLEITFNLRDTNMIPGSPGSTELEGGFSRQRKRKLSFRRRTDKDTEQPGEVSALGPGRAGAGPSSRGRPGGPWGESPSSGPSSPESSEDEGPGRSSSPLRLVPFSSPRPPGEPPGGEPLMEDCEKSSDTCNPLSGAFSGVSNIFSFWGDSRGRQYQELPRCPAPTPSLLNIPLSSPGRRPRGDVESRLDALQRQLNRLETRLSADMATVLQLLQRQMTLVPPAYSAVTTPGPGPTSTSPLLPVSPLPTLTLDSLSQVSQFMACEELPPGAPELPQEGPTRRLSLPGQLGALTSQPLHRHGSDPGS
Chain of Thyroid hormone receptor beta (Homo sapiens) (P10828 whole entry, looked up): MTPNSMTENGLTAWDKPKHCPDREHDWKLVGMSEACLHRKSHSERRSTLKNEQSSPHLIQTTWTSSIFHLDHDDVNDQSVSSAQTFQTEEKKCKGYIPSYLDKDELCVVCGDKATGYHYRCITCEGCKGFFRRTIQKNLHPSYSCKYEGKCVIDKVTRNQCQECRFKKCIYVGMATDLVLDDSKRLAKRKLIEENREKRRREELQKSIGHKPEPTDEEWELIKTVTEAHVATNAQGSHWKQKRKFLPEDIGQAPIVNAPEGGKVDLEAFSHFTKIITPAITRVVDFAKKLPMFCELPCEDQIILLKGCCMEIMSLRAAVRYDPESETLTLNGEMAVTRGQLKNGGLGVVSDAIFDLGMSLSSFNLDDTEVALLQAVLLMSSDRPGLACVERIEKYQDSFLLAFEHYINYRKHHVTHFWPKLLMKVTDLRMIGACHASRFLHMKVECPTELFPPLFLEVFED
Chain of Peroxisome proliferator-activated receptor delta (Homo sapiens) (Q03181 whole entry, looked up): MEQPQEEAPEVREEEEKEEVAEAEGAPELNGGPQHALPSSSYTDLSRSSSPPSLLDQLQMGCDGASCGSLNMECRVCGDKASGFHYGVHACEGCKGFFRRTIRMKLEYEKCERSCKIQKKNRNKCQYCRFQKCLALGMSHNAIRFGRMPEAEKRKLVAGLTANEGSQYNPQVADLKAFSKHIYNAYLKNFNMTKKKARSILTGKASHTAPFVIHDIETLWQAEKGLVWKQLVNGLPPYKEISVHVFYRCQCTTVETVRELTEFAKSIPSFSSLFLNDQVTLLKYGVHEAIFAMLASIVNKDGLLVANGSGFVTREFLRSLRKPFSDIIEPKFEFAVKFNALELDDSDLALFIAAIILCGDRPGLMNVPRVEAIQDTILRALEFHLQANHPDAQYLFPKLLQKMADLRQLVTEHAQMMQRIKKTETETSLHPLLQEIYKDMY
Chain of Bile acid receptor (Homo sapiens) (Q96RI1 whole entry, looked up): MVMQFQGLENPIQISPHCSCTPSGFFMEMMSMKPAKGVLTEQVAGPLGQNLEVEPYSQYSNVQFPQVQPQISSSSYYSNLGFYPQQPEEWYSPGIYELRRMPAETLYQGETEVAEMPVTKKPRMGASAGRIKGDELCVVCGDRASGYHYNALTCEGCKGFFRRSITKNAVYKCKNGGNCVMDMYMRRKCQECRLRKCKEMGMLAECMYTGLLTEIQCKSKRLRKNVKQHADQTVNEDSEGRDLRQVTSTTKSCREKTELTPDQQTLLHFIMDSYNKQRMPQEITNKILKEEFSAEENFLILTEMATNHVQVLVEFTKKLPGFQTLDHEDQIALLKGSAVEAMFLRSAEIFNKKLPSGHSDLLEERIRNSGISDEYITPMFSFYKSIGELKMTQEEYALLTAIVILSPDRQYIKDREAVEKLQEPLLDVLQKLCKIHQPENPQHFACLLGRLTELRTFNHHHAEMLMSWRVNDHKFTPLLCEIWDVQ

CN(C)C(=O)Nc1ccc(Cl)cc1
inactive: outcome [1] | Potency [2] | Potency [3] | activation [4] 0.657% and 0.9% | activation [5] 8.83% and -10.8% | outcome [6] | outcome [7] | outcome [9] | outcome [10] | Potency [11] | outcome [12] | Potency [13] | Potency [14] | activation [15] -1.85% and -2.71% | activation [16] 2.75% and -0.215%
-2.77% and 22.5%: max response [8]

[O-][Cl+]O
inactive: outcome [1] | Potency [2] | Potency [3] | Potency [17] | activation [5] 9.28% | outcome [10] | outcome [12] | Potency [18] | Potency [13] | Potency [14] | activation [15] 0.903% | activation [16] -0.295% | Potency [19]

CCC#N
inactive: outcome [1] | Potency [2] | Potency [3] | activation [4] -0.411% | activation [5] -7.32% | outcome [6] | outcome [7] | outcome [9] | outcome [12] | activity change % (negative = inhibition) [20] -12.3% | Potency [14] | activation [16] -1.07%
-1.4%: max response [8]

CC(C)C#N
-11.5%: max response [8]
inactive: Potency [2] | Potency [3] | activation [5] 1.53% | outcome [6] | outcome [7] | outcome [9] | outcome [10] | Potency [11] | activation [16] -0.872% | Potency [19]

Cc1ccc(N)cc1N
0.381% and -13.2%: max response [8]
inactive: Potency [2] | Potency [3] | Potency [17] | activation [4] 0.164% and -1.15% | activation [5] -6.12% and -1.93% | outcome [6] | outcome [9] | outcome [10] | Potency [11] | outcome [12] | Potency [18] | activity change % (negative = inhibition) [20] 0.49% and -2.4% | Potency [13] | activation [16] -0.705% and -3.37%
active: Potency [19] 23.7 µM

C=CCc1cc(OC)c2c(c1)OCO2
inactive: outcome [1] | Potency [3] | activation [5] -4.93% | outcome [6] | outcome [12] | activity change % (negative = inhibition) [20] 4.98% | activation [16] -0.352% | Potency [19]

NNC(N)=S
inactive: outcome [1] | Potency [2] | Potency [17] | activation [4] -2.79% | activation [5] 0.137% | outcome [7] | outcome [10] | Potency [11] | outcome [12] | Potency [18] | Potency [13] | activation [15] -3.14% | activation [16] 0.227% | Potency [19]

Cc1cc(-c2ccc(N)c(C)c2)ccc1N
inactive: outcome [1] | Potency [17] | outcome [10] | Potency [11] | outcome [12] | Potency [18] | activity change % (negative = inhibition) [20] 4.51% and -14.4% | Potency [13]
active: Potency [14] 12.2 µM and 6.86 µM

CCN(CC)CCO
inactive: outcome [1] | Potency [2] | Potency [3] | activation [5] 6.4% | outcome [6] | outcome [7] | outcome [10] | Potency [11] | activity change % (negative = inhibition) [20] -7.98% | Potency [13] | Potency [14] | activation [15] 0.771% | activation [16] -0.22% | Potency [19]
24%: max response [8]

Nn1cnnc1
inactive: Potency [2] | Potency [3] | Potency [17] | activation [5] -5.65% | outcome [6] | outcome [7] | outcome [9] | Potency [11] | outcome [12] | Potency [18] | Potency [13] | activation [15] 0.253% | activation [16] -1.28% | Potency [19]
-17.8%: max response [8]

ClP(Cl)(Cl)(Cl)Cl
inactive: outcome [1] | Potency [2] | Potency [3] | Potency [17] | activation [4] -2.17% | activation [5] -4.5% | outcome [6] | outcome [7] | outcome [10] | Potency [18] | activity change % (negative = inhibition) [20] -5.32% | Potency [13] | Potency [14] | activation [16] -0.207% | Potency [19]

COC(=O)Nc1cccc(OC(=O)Nc2cccc(C)c2)c1
inactive: outcome [1] | Potency [2] | Potency [3] | activation [4] 0.654% | activation [5] -3.09% | outcome [6] | outcome [10] | Potency [18] | activity change % (negative = inhibition) [20] -5.68% | Potency [13] | activation [15] -2.65% | activation [16] -1.26%
active: Potency [19] 42.2 µM

Clc1cccc(Cl)c1
inactive: outcome [1] | Potency [2] | Potency [3] | activation [5] -3.34% | outcome [7] | outcome [9] | outcome [10] | outcome [12] | Potency [18] | activity change % (negative = inhibition) [20] 13.8% | activation [16] -1.17% | Potency [19]
20.6%: max response [8]

Cl/C=C/Cl
inactive: outcome [1] | Potency [3] | Potency [17] | activation [5] -4.99% | outcome [6] | outcome [7] | outcome [9] | outcome [12] | Potency [18] | activity change % (negative = inhibition) [20] -4.77% | Potency [14] | activation [15] -3.7% | activation [16] -1.04%
-19.1%: max response [8]

COC(=O)c1ccccc1N
-46.7%: max response [8]
inactive: outcome [1] | Potency [3] | activation [5] -6.23% | outcome [6] | outcome [7] | outcome [9] | Potency [11] | outcome [12] | Potency [18] | activity change % (negative = inhibition) [20] -1.98% | Potency [13] | activation [15] -1.42% | activation [16] -0.425%

CSSC
inactive: Potency [2] | outcome [7] | outcome [12] | Potency [18] | activity change % (negative = inhibition) [20] -18.7% | Potency [13] | Potency [14] | activation [15] -1.71%

S=C1NCCN1
inactive: Potency [2] | Potency [3] | outcome [10] | Potency [11] | outcome [12] | Potency [18] | Potency [13] | activation [16] 0.43% and 0.618%

C=CC#N
inactive: outcome [1] | Potency [2] | Potency [3] | activation [5] -6.69% | outcome [6] | outcome [10] | Potency [11] | outcome [12] | Potency [18] | activity change % (negative = inhibition) [20] -5.45% | Potency [13] | Potency [14] | activation [15] -2.66% | activation [16] -0.054%
